“And” between values parts separate entries of the source, which are not always exact repeats. Equal entries are not always repeated. The whole screen tested about 18,000 compounds, of which about 1,200 (6.7%) were called active. A call without a number means that no potency is given here. Not shown: some 16% with an inconclusive outcome. This is one part of a sample in which actives are shown more often than they occur. Unmarked numbers belong to inactive results. Calls come from the whole dose curve; tested in HEK293 cells. Bridge positions count the residues as written; N and C are the ends. Peptide text beside a SMILES is read from it.
Potency is the fitted concentration of half-maximal effect.

A short description of this assay: qHTS for Inhibitors of binding or entry into cells for Marburg Virus. The conditions noted are these: Marburg virus pseudotype entry/binding inhibition, cell-based; series mostly up to 49.2 µM. Background: In qHTS, concentration-response curves come from the screen itself.
For the compound `COc1ccc([C@@H](NC(=O)C(F)(F)F)C2CCCC=C2c2ccccc2)cc1OC` (stereo partly specified), the activity change, negative = inhibition is 2.89% [at 8.59 µM].
As to `C[C@H](CCC(=O)NCC(=O)O)[C@H]1CC[C@H]2[C@H]3[C@@H](C[C@@H](O)[C@]12C)[C@]1(C)CC[C@H](O)C[C@@H]1C[C@@H]3O`, the activity change, negative = inhibition entry was “inactive”.
Same read-out and setting: under `COc1cccc([C@H](O)Cn2cc(-c3ccc(CON=C(C)C)cc3)nn2)c1` stands 7.92% [at 8.59 µM].
Same read-out and setting: under `C=C[C@](C)(O)CCC1C(=C)CCC2[C@@](C)(CO)CCC[C@@]12C` (stereo partly specified) stands “inactive”; under `CC1(OC(=O)c2ccc(Cl)nc2)C(=O)Cc2cc(-c3ccsc3)ncc2C1=O` (stereo unspecified), -19.4% [at 8.59 µM]; under `Cc1ccccc1-c1ccc(C(=O)O)s1`, “inactive”.
Same read-out and setting: under `CCC(C)(C)N=C(NC#N)Nc1cccnc1` stands “inactive”.
Consider `COc1ccc(-c2nc3c(c4c2C[C@H](c2ccccc2)OC4)CN(C(=O)C2CC2)CC3)c(C)c1`, for which the activity change, negative = inhibition is -29.5% [at 8.59 µM] and -8.72% [at 8.59 µM].
In the case of `C[C@@H](O)[C@@H]1NC(=O)[C@H](CCCCN)NC(=O)[C@H](Cc2c[nH]c3ccccc23)NC(=O)[C@H](Cc2ccccc2)NC(=O)[C@H](Cc2ccccc2)NC(=O)[C@H](CC(N)=O)NC(=O)[C@H](CCCCN)NC(=O)[C@@H](NC(=O)[C@@H]2CCCN2)CSSC[C@@H](C(=O)N[C@@H](CCCCN)C(=O)O)NC(=O)[C@H](CO)NC(=O)[C@H](CO)NC(=O)[C@H](Cc2ccccc2)NC1=O` (H-PCKNFFWKTFSSCK-OH; disulfide 2-13), the activity change, negative = inhibition entry is “inactive”.
Same read-out and setting: under `Cc1c(S(=O)(=O)O)oc2c1C(=O)C(=O)c1c-2ccc2c1CCCC2(C)C` stands “inactive”; under `Cc1cc2oc(=O)cc(-c3ccccc3)c2c(C)c1-c1ccc(OC(F)(F)F)cc1`, “inactive”.
On the same count and under the same terms, under `COC(=O)CC1c2ccccc2C(Cc2ccc(OC)cc2)=C(C)N1C(=O)OC` (stereo unspecified) stands 0.314% [at 8.59 µM] and -19% [at 8.59 µM]; under `CCOC(=O)N1CCC(N2CCOc3ccc(CN4CCC(O)(c5cccnc5)CC4)cc3C2)CC1`, “inactive”; under `COC(=O)[C@@H]1CC2=CC(=O)CC[C@]2(C)[C@@]23O[C@@H]2C[C@@]2(C)[C@@H](CC[C@@]24CCC(=O)O4)[C@H]13`, “inactive”.
Turning to `CC(C)=CCC[C@]1(C)[C@@H](CC=C(C)C)C[C@@]2(CC=C(C)C)C(=O)[C@]1(C(=O)C(C)C)C(=O)C(CC=C(C)C)=C2O`, the Potency is 15.8 µM (active).
Consider `Cc1ccc(S(=O)(=O)N2CCC(=O)N([C@H](COCc3ccccc3)Cc3ccccc3)CC2)cc1`, for which the activity change, negative = inhibition entry was “inactive”.
On the same count and under the same terms, under `N#Cc1cccc(CS(=O)(=O)c2nnnn2-c2cc(C(F)(F)F)cc(C(F)(F)F)c2)c1` stands “inactive”; under `COc1ccc(-c2nc(-c3ccccc3)oc2Nc2ccc3ccccc3c2)cc1`, “inactive”; under `COCCN1C(=O)N[C@@H](c2ccccc2)C(C(=O)OC)=C1C`, “inactive”.
Same read-out and setting: under `CC1=C(/C=C/C(C)=C/C=C/C(C)=C/C=C/C=C(C)/C=C/C=C(C)/C=C/C(=O)[C@]2(C)C[C@@H](O)CC2(C)C)C(C)(C)C[C@H](O)C1` stands “inactive”; under `CCOCCOC(=O)C(C)Oc1ccc(Oc2ncc(C(F)(F)F)cc2Cl)cc1` (stereo unspecified), “inactive”.
On the same count and under the same terms, under `CO[C@H]1[C@H](NC(=O)C(C)C)c2ccccc2C12CCN(Cc1cnc(N(C)C)s1)CC2` stands “inactive”; under `C[C@@H]1CC2=CCCC2[C@]2(O1)C(=O)N(CC1CC1)c1cccc(Br)c12` (stereo partly specified), 72.4% [at 8.59 µM].
Regarding `COC(=O)C1=C(C)N(Cc2ccccc2)C(=NCCc2ccc([N+](=O)[O-])cc2)NC1c1cccc(F)c1` (stereo unspecified), the activity change, negative = inhibition was 9.24% [at 8.59 µM].
On the same count and under the same terms, under `C#C[C@]1(O)CC[C@H]2[C@@H]3CCC4=C/C(=N/O)CC[C@@H]4[C@H]3CC[C@@]21CC` stands “inactive”.
`CC1(OC(=O)C2CCCC2)C(=O)C=C2C=C(c3ccc(C#N)cc3)OC=C2C1=O` (stereo unspecified): the activity change, negative = inhibition entry is “inactive”.
As for `CC(C)[C@@H](CC(=O)N[C@@H]1CCNC[C@H]1C(=O)N[C@H](CC(=O)N[C@@H](CCC(=O)O)CC(=O)O)Cc1ccccc1)NC(=O)C[C@H](CO)NC(=O)[C@@H]1CNCC[C@H]1N`, the activity change, negative = inhibition result is “inactive”.
As to `CN1CCCC1CCO[C@@](C)(c1ccccc1)c1ccc(Cl)cc1` (stereo partly specified), the Potency was 10 µM (active).
With `Brc1ccc(C2=NCCC(c3ccccc3)O2)cc1` (stereo unspecified), the activity change, negative = inhibition result is “inactive”.
Take `COC(=O)CC=C[C@@H](C)[C@H](NC(=O)OCC(Cl)(Cl)Cl)c1ccc2ccccc2c1`: the activity change, negative = inhibition is -17.9% [at 8.59 µM].
Still for that read-out and setting: under `COCC(=O)Nc1cc(C(=O)N2CCCC(c3ccccc3)CC2)c2c(c1)nc(-c1ccncc1)n2C` (stereo unspecified) stands “inactive”.
On to `C[C@@H]1C(c2ccc(F)cc2)=NN(c2ccc(Br)cc2)[C@H]1C(=O)N1CCOC1=O`, for which the activity change, negative = inhibition entry is “inactive”.
As for `CCCNC(=O)CC1OC(C2CCCCC2)Cc2ccccc21` (stereo unspecified), the activity change, negative = inhibition is -26.1% [at 8.59 µM].
Still for that read-out and setting: under `CC(C)c1cc(C(=O)N2CCOc3ccc(CN4CCC(Oc5cccnc5)CC4)cc3C2)n[nH]1` stands “inactive”; under `Cc1ccc(-c2ccc(C(=O)N3CCc4nnc(CNC(=O)c5ccccc5)n4CC3)cc2)cc1`, “inactive”.
Still for that read-out and setting: under `O=C1C=C(c2ccccc2)CCC1` stands “inactive”.
For the compound `CC[N+](C)(CC)CCC[n+]1c(-c2ccccc2)c2cc(N)ccc2c2ccc(N)cc21`, the Potency was 7.08 µM (active) and 2.82 µM (active).
On to `CC[C@H]1C[C@H](C=CCC(C(=O)OC)C(=O)OC)OP(=O)(OC)O1` (stereo partly specified), for which the activity change, negative = inhibition result is “inactive”.
Consider `CCCCCC(=O)N1C[C@@H](O)[C@H](n2cc(C3CC3)nn2)C[C@H]1c1ccc(OC)cc1`, for which the activity change, negative = inhibition entry is “inactive”.
Take `COc1ccc2[nH]cc(CCNCc3ccc(Br)cc3)c2c1`: the Potency is 15.8 µM (active).
As to `OCCN1CCN(CC/C=C2\c3ccccc3Sc3ccc(C(F)(F)F)cc32)CC1`, the Potency is 12.6 µM (active).
Consider `c1ccc(CCCCN2CCC(c3ccccc3)CC2)cc1`, for which the Potency was 14.1 µM (active).
As to `COc1cccc(CC(=O)N2CCc3nc(COc4ccccc4)c4c(c3C2)CO[C@@H](C)C4)c1`, the activity change, negative = inhibition is -8.64% [at 8.59 µM].
The same measure, in the same setting: under `CC(C)CNc1cccc2c1S(=O)(=O)N[C@H](CC(C)C)CO2` stands “inactive”.
In the case of `COc1cc(Nc2nccc(-c3cnn4ncccc34)n2)cc(OC)c1`, the Potency was 3.53 µM (active).
Consider `O=c1c(CN2CCOc3ccc(CN4CCC(Oc5cccnc5)CC4)cc3C2)coc2ccccc12`, for which the Potency is 11.2 µM (active).
Consider `COc1ccccc1-c1ccnc(-n2ncc(C(=O)NCCc3ccncc3)c2C)n1`, for which the activity change, negative = inhibition entry was “inactive”.
On the same count and under the same terms, under `COc1ccc2c(c1)O[C@@H](c1ccc3c(c1)OCO3)[C@H](OC(=O)NCCc1ccc(OC)c(OC)c1)C2=O` stands “inactive”; under `CC1=C2[C@@H](O)[C@H]([C@@H](C)C(=O)NCCC(C)C)CC[C@@]2(C)C=CC1=O`, “inactive”; under `C[C@@H]1C(c2ccccc2)=Cc2[nH]c(=O)[nH]c2C[C@@H]1C(=O)N1CCCC1`, 7.81% [at 8.59 µM].
The same measure, in the same setting: under `COC(=O)C1=C(C(=O)OC)[C@@H]2N(C)c3ccccc3[C@@]23C[C@@H](C(=O)OC)N(C(=O)c2ccco2)C3=N1` stands 74% [at 8.59 µM].
Take `CCCCN1CC(CO)Oc2cccc(F)c2S1(=O)=O` (stereo unspecified): the activity change, negative = inhibition result was “inactive”.
The same measure, in the same setting: under `Clc1ccc(C(Cn2ccnc2)OCc2ccsc2Cl)c(Cl)c1` (stereo unspecified) stands “inactive”.
Still for that read-out and setting: under `CC(=O)C1=C(C)N(Cc2ccccc2)C(=O)NC1c1cccs1` (stereo unspecified) stands 3.55% [at 8.59 µM]; under `CCOC(=O)Cn1c(=O)sc2cccc(Cl)c21`, “inactive”.
On the same count and under the same terms, under `CCCCCCCC/C=C\CCCCCCCC(=O)NCC(=O)O` stands “inactive”; under `O=C(O)CCCc1ccccc1`, “inactive”.
Regarding `c1ccc(CN2CCN(Cc3ccc4c(c3)CN(Cc3c[nH]c5ccccc35)CCO4)CC2)nc1`, the Potency is 10 µM (active).
In the case of `COC(=O)CC=C[C@@H](C)[C@H](NC(=O)OCC(Cl)(Cl)Cl)c1ccccc1`, the activity change, negative = inhibition was 0.224% [at 8.59 µM].
Still for that read-out and setting: under `C=C(C(C)=O)C(O)c1ccc([N+](=O)[O-])cc1` (stereo unspecified) stands “inactive”; under `CCCC[C@]12Cc3cc(C#N)ccc3[C@H](O1)c1c(cc(-c3ccccc3)oc1=O)O2`, 9.58% [at 8.59 µM].
Still for that read-out and setting: under `Cc1ccccc1Nc1oc(-c2ccccc2)nc1C(C)(C)C` stands -15% [at 8.59 µM].
In the case of `CC[C@H](C)[C@@H](NC(=O)O[C@@H]1C(=O)c2cc(OC)ccc2O[C@H]1c1cccc(OC)c1)C(=O)OC`, the activity change, negative = inhibition entry is “inactive”.
On the same count and under the same terms, under `COc1ccc2c(c1)CO[C@H]([C@H](O)CBr)[C@H]2C=Cc1ccccc1` stands -15.4% [at 8.59 µM]; under `CCC(=O)C[C@@H](NC(=O)OC)c1ccccc1`, -1.71% [at 8.59 µM].
`C=CCOC(=O)NC(c1ccc(F)c(F)c1)C(C(=O)COC)C(=O)OC` (stereo unspecified): the activity change, negative = inhibition result is “inactive”.

These data come from PubChem BioAssay AID720532 (National Center for Advancing Translational Sciences (NCATS), 2013).
